RGS16-Gao HTS: RGS16-Galphao interaction regulator (human). O15492+P09471. bead-based flow cytometry RGS16-Galphao binding, fluorescence; actives lie on both sides. binding response (% of control), % at 10 µM. hit rate 0.38% among 220,000. AID 1441;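 also: Galphao activated by GDP with aluminum fluoride before binding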
Target sequence (O15492 whole entry, looked up): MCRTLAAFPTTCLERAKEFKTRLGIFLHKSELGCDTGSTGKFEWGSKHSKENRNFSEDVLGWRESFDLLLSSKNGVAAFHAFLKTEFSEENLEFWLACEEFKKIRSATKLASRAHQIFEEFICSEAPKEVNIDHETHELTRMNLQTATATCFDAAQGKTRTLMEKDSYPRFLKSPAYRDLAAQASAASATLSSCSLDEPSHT
Target sequence (P09471 whole entry, looked up): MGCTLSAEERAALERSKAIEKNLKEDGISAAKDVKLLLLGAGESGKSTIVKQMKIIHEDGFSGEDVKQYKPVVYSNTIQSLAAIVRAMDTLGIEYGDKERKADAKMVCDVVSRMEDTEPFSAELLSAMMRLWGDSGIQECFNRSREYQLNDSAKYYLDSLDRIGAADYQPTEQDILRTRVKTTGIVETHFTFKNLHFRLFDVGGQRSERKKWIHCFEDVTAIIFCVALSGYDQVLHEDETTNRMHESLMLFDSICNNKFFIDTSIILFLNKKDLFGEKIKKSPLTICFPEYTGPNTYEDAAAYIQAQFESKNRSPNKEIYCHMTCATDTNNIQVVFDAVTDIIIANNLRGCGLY
Avidin bead fluor: compound fluoresces at 488/530 nm on avidin beads | compound fluorescence 488/530 nm, flow cytometry; stronger effect = higher value | AID 1775 | fluorescence (KMESF) at 10 µM | hit rate 0.38% among 220,000; in the data active = fluorescence above about 47
RGS4-Gao reg: modulates binding of RGS4 to human Galphao. Multiplexed bead flow cytometry; actives lie on both sides. binding response (% of control), % at 10 µM. hit rate 0.33% among 220,000. AID 1415; in the data active = binding response below about 49% or above about 150%; inactive = in between;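 also: fluorescent Galphao activated with aluminum fluoride binding bead-coupled RGS4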
RGS7-Gao reg: human RGS7-Galphao interaction regulation; P09471; Multiplexed bead flow cytometry, RGS7-Galphao binding; actives lie on both sides; binding response (% of control), % at 10 µM; hit rate 0.35% among 220,000; AID 1439; in the data active = binding response below about 49% or above about 150%; inconclusive = no clear call, values can overlap the other calls; inactive = in between;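 also: fluorescent Galphao held in activated GDP-AlF4 state binding bead-coupled RGS7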
GSH fluor: compound fluoresces at 488/530 nm on GSH beads | GSH beads flow cytometry, compound fluorescence 488/530 nm; stronger effect = higher value | fluorescence (KMESF) at 10 µM | hit rate 0.25% among 190,000 | AID 1776; in the data active = fluorescence above about 89;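 also: glutathione beads carrying GST-tagged Bcl family fusion proteins plus one bare bead set; values are compound well signal with DMSO vehicle wells as background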
RGS8-Gao: regulators of human RGS8-Galphao interaction. P09471. multiplexed bead flow cytometry, RGS8-Galphao binding; actives lie on both sides. response (percent of control binding), % at 10 µM. hit rate 0.34% among 220,000. AID 1423; in the data active = response below about 60% or above about 140%; inactive = in between;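 also: Galphao activated as the GDP aluminium fluoride complex binding bead-coupled RGS8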
RGS4-Gao HTS: RGS4-Galphao interaction regulator (human); shares compounds with RGS16-Gao HTS; multiplexed bead flow cytometry, RGS–Galpha-o binding; RGS4–Galpha-o binding response, % at 10 µM; hit rate 99% among 1,600; AID 1504;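 also: fluorescently labeled Galpha-o bound to GDP with aluminium fluoride binding biotinylated RGS beads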
Avidin counter: counter-screen: compounds disrupting biotin binding to avidin beads; shares compounds with RGS16-Gao HTS; streptavidin beads, fluorescein-biotin binding, flow cytometry; inhibition, % at 10 µM; 1,700 tested, under 10 active; AID 1783;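 active = inhibition above 50%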;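 also: median green fluorescence of gated singlet beads compared with DMSO control wells; 0% = DMSO wells and 100% = complete loss of bead fluorescence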
RGS8-Gao single: confirmation of regulators of human RGS8-Galphao interaction | shares compounds with RGS16-Gao HTS | hit rate 3% among 1,700 | binding response (% of control), % at 10 µM | bead-based flow cytometry RGS8-Galphao binding, fluorescence; actives lie on both sides | AID 1836; in the data active = binding response below about 72% or above about 130%; inactive = in between;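 also: Galphao activated as GDP AlF4 complex before binding bead RGS8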
RGS7-Gao confirm: confirmation of regulators of human RGS7-Galphao interaction; AID 1837; bead-based flow cytometry RGS7-Galphao binding; actives lie on both sides; response (percent of control binding), % at 10 µM; shares compounds with RGS16-Gao HTS; hit rate 7.8% among 1,700; in the data active = response below about 75% or above about 130%; inactive = in between;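 also: fluorescent Galphao activated with GDP and aluminum fluoride binding bead-coupled RGS7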
RGS16-Gao conf: RGS16-Galphao interaction regulation, single point confirmation; hit rate 4% among 1,700; bead-based flow cytometry, RGS16-Galphao binding; actives lie on both sides; shares compounds with RGS16-Gao HTS; response (% of control binding), % at 10 µM; AID 1838; in the data active = response below about 74% or above about 130%; inactive = in between;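 also: Galphao activated as the GDP aluminium fluoride complex binding bead-coupled RGS16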
RGS4-Gao single: RGS4-Galphao interaction regulation, single point confirmation | shares compounds with RGS16-Gao HTS | RGS4-Galphao binding, multiplexed bead flow cytometry; actives lie on both sides | binding response (% of control), % at 10 µM | hit rate 4% among 1,700 | AID 1840; in the data active = binding response below about 74% or above about 130%; inactive = in between
RGS19-Gao conf: RGS19-Galphao interaction regulation, single point confirmation; shares compounds with RGS16-Gao HTS; bead-based flow cytometry RGS19-Galphao binding; actives lie on both sides; response (percent of control binding), % at 10 µM; hit rate 5% among 1,700; in the data active = response below about 50% or above about 160%; inactive = in between;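 also: 100% = no compound control and 0% = blank background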
An asterisk follows results filed as active; i = inactive; ? = inconclusive; . = no result shown; [ ] = dose if it differs, or a comment. Rows were chosen to be rich in hits. Some 1.2% of all compounds tested hit in one or more screens of this group. Unless noted, no rule for the calls is given here.

SMILES | RGS16-Gao HTS | Avidin bead fluor | RGS4-Gao reg | RGS7-Gao reg | GSH fluor | RGS8-Gao | Avidin counter | RGS8-Gao single | RGS7-Gao confirm | RGS16-Gao conf | RGS4-Gao single | RGS19-Gao conf | others
O=C(COC(=O)Cc1cccc(C(F)(F)F)c1)Nc1ccc2c(c1)OCCO2 | 92 | 14 | 87 | 81 | 9 | 93 | . | . | . | . | . | .
COc1ccccc1NC(=O)C1=C(C)NC(=O)NC1c1cc(C)cs1 (configuration not stated) | 165 | 11 | 202*[activator] | 189*[activator] | 27 | 167*[activator] | 2 | 99 | 95 | 96 | 99 | 88
CCN(CC)C(=O)C(=O)c1cccn1-c1c(Cl)cccc1C#N | 113 | 109* | 112 | 158*[activator] | 12 | 102 | 1 | 104 | 106 | 104 | 105 | 99 | RGS4-Gao HTS=112*
O=C(NCCN=C1NS(=O)(=O)c2ccccc21)c1ccc2nccnc2c1 | 100 | 3 | 99 | 99 | 18 | 100 | . | . | . | . | . | .
CCOC(=O)c1ccc(NNC(=O)CC)c([N+](=O)[O-])c1 | 107 | 24 | 102 | 101 | 11 | 102 | . | . | . | . | . | .
Cc1nc(SCC(=O)O)c2oc3ccccc3c2n1 | 132 | 8 | 100 | 98 | 25 | 103 | . | . | . | . | . | .
Cc1ccccc1-c1nc(CN(Cc2c(C)nn(C)c2C)C2CC2)c(C)o1 | 103 | 11 | 98 | 105 | 21 | 100 | . | . | . | . | . | .
COc1ccc(C2C(C#N)=C(C)NC3=C2C(=O)CC(C)(C)C3)c(OC)c1 (configuration not stated) | 104 | 6 | 100 | 98 | 29 | 102 | . | . | . | . | . | .
COC(=O)c1sc(-c2cccs2)cc1N | 159 | 50* | 173*[activator] | ? | . | 116 | 1 | 100 | 99 | 98 | 101 | 97
Cc1ccc(N2C(=O)CC(NNc3nc4ccccc4s3)C2=O)cc1 (configuration not stated) | i | -1 | 19* | 33* | 13 | 34* | 0 | 103 | 98 | 99 | 97 | 83
COc1ccc(NC(=S)Nc2ccc(OCc3ccccc3)cc2)c(OC)c1 | 37 | 11 | 140 | 165*[activator] | 18 | 117 | 1 | 103 | 103 | 102 | 101 | 105 | RGS4-Gao HTS=140*
C[n+]1cccc(C(=O)NCC2CCCO2)c1 (configuration not stated) | 308*[activator] | 6 | 117 | 112 | 12 | 147*[activator] | 0 | 99 | 101 | 100 | 101 | 98 | RGS4-Gao HTS=117*
CCOC(=O)c1nc(Nc2ccc(N3CCC(C)CC3)cc2)c2ccccc2n1 | 89 | 5 | 91 | 91 | 16 | 93 | . | . | . | . | . | .
COc1ccc(Nc2nc3[nH]c(=O)cc(O)c3s2)cc1 | 12* | 2 | 23* | 21* | 14 | 16* | -1 | 99 | 87 | 95 | 94 | 70
CCOCC(=O)Nc1cccc(C(=O)OCC)c1 | 108 | 11 | 99 | 96 | 35 | 104 | . | . | . | . | . | .
Cc1ccc2c(c1)cc(CN(Cc1ccco1)C(=O)COc1ccccc1)c1nnnn12 | 101 | 102* | 126 | 159*[activator] | 53 | 99 | 1 | 100 | 98 | 98 | 96 | 101 | RGS4-Gao HTS=126*
Cc1cc(=O)[nH]c(-c2ccccc2OC(F)(F)F)n1 | 108 | 4 | 100 | ? | . | 102 | . | . | . | . | . | .

Assay outcomes from PubChem.
